Screening results from PubChem.
AmpC no deterg – AmpC beta-lactamase inhibition without detergent | AmpC nitrocefin hydrolysis, absorbance 480 nm, 0.0001% Triton | Potency, µM (highest dose often 57.1 µM), usual class: inhibitors | 0.52% of 330,000 active; further: nearly all actives have a fitted effect of over 20% in size
Target sequence (P00811 whole entry, looked up): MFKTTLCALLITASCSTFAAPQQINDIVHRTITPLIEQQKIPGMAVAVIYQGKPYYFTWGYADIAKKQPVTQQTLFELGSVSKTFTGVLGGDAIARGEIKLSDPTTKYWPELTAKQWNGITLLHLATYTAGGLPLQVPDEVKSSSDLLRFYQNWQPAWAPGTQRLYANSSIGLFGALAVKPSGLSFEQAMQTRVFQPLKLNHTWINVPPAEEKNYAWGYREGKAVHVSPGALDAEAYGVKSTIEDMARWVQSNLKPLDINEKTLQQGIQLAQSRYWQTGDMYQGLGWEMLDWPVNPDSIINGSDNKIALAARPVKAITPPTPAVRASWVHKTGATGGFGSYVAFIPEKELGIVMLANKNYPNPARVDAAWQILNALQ
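20 mM phosphate pH 7.0 + 0.01% (detergent screen) or 0.0001% Triton X-100; 5.3 nM AmpC reagent; cpd preinc 15 min RT; nitrocefin (800 uM stock) to start; A480 q20 s × 4 min; Activity was normalised to no-enzyme and no-compound control wells.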
HCMV inh – blocks human cytomegalovirus replication. HFF cells, HCMV-luciferase reporter, 72 h; hits give low values. activity change, negative = inhibition, % at 57.5 µM. 4.5% of 410,000 active. AID 1259415; in the data active means activity change below about -60%; inconclusive means no clear call, values can overlap the other calls; inactive means above about -39%
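Screen run at 2 compound doses on HFFs infected with reporter HCMV, MOI 1 PFU/cell. Luciferase activity from cell lysates at 72 h post infection gave inhibition relative to buffer-only and Salinomycin wells.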
FMDV inh – antivirals against foot and mouth disease virus | Potency, µM (doses to about 57.9 µM), hits mostly inhibitors | FMDV antiviral cell-based qHTS | 1.2% of 410,000 active | AID 1159524; calls by dose curve; tested in HEK293T cells; further: read-out not given here; nearly all actives have a fitted effect of over 45% in size
AmpC detergent – blocks E. coli AmpC beta-lactamase in detergent assay; P00811; AmpC hydrolysis of nitrocefin, absorbance 480 nm, 0.01% Triton; Potency, µM (top dose mostly 114 µM), usual class: inhibitors; 0.041% of 370,000 active; AID 485294; further: nearly all actives have a fitted effect of over 25% in size
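AmpC (5.3 nM in the dispensed reagent) in 20 mM phosphate pH 7.0 with 0.01% (detergent screen) or 0.0001% Triton X-100 was preincubated with compounds for 15 min at room temperature. Nitrocefin was then added from an 800 uM solution, and hydrolysis was followed at 480 nm.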
HCV inhibitor – HCV inhibition | Potency, µM (doses to about 41.8 µM), hits mostly inhibitors | Huh7.5.1 HCVcc-Cre infection, luciferase reporter, 44 h | 3.4% of 340,000 active
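Cells seeded at 1,000/well and cultured 4 h, then compounds added followed by HCVcc-Cre virus (~0.5 moi). After 44 h further culture, luciferase substrate was added, plates held 15 min at room temperature, and luminescence read for 15 sec.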
Large screens that a line does not name were inactive; ! = repeats disagree. Most compounds without a hit are left out; they make up all but 7.3% or so of the library. Unless noted, the call rests on the fitted dose curve; in most records, active means well fitted curve in the direction sought with a large enough effect; inconclusive means small, poorly fitted or top-dose-only effect, or another doubt; inactive means no such curve, though single readings can be large; an effect the other way counts as inactive or inconclusive.

O=C(CSc1nc(C(F)(F)F)cc(=O)[nH]1)N1CCCC1	none
CCCc1cc(=O)oc2cc(OCC(=O)NCCc3c[nH]c4ccc(OC)cc34)ccc12	AmpC detergent inconclusive, HCV inhibitor 17.8µM
O=C(CCN1CCOCC1)c1ccc2c(c1)OCCO2	AmpC detergent inconclusive, HCV inhibitor 11.2µM
C[C@H](Nc1nc(Br)cnc1N)c1ccccc1	none (no result: AmpC no deterg, FMDV inh, AmpC detergent, HCV inhibitor)
COc1ccc(/C(C)=N/N2C(=O)c3ccccc3NC2c2ccc(O)c(OC)c2)cc1 (centres undefined)	none
COc1ccc(-c2cn[nH]c2-c2ccc(OCc3ccc([N+](=O)[O-])cc3)cc2O)cc1	HCMV inh -93, HCV inhibitor inconclusive
COc1ccc(COC(=O)C2CC(=O)N(Cc3ccc(C)cc3)C2)cc1 (centres undefined)	none (no result: HCMV inh, HCV inhibitor)
Cc1ccc(-c2nc3sc(CCNC(=O)c4ccco4)c(C)n3n2)cc1	none (no result: AmpC no deterg, HCV inhibitor)
CC(=NCc1ccccc1)c1ccc(O)cc1O	none (no result: AmpC no deterg, AmpC detergent, HCV inhibitor)
O=C(N/N=C/c1cn(-c2cccs2)nc1-c1ccccc1)c1ccccc1O	FMDV inh 20µM, HCV inhibitor inconclusive
O=C(C[n+]1cccc2ccccc21)c1ccc(NC(=O)c2ccccc2)cc1	HCMV inh -83
CCC(=O)Nc1cccc(C(=O)/C=C/c2ccc(F)cc2)c1	HCMV inh -99, HCV inhibitor 10µM
CCCCc1c(C)nc2ccc(Br)cc2c1SCCC#N	HCV inhibitor inconclusive (no result: HCMV inh, FMDV inh)
CC(C)Cn1c(N)c(C(=O)COC(=O)C2CCCCC2)c(=O)n(C)c1=O	FMDV inh inconclusive, HCV inhibitor inconclusive
O=C(O)CSc1cc(NS(=O)(=O)c2ccc(Cl)cc2)c2ccccc2c1O	HCMV inh -93, FMDV inh inconclusive, HCV inhibitor inconclusive
N#C/C(=C\C1CC=CCC1)c1nc2ccccc2[nH]1 (centres undefined)	HCMV inh -82.3, FMDV inh inconclusive, HCV inhibitor inconclusive
O=C(OCc1ccc([N+](=O)[O-])cc1)c1cc(S(=O)(=O)N2CCCCC2)ccc1N1CCOCC1	HCMV inh inconclusive, AmpC detergent inconclusive, HCV inhibitor inconclusive
Cc1nc(-c2cccc(NC(=O)c3cccs3)c2)cs1	HCV inhibitor inconclusive
O=c1c2ccccc2oc2ccc(C#CC3(O)CCCCC3)cc12	FMDV inh 32µM, HCV inhibitor inconclusive (no result: AmpC no deterg, AmpC detergent)
Cc1cccc(CN2CCC(C(=O)Nc3cccc(-c4cccc(F)c4)c3)CC2)n1	HCV inhibitor 7.9µM
CCCCN(Cc1cc2cc(OC)ccc2[nH]c1=O)S(=O)(=O)c1ccc(C)cc1	HCMV inh -70, FMDV inh inconclusive, AmpC detergent inconclusive, HCV inhibitor 13µM
CCc1ccc(-c2n[nH]nc2C2=CC(=O)C[C@H](c3ccc(F)cc3)C2)cc1	FMDV inh inconclusive (no result: AmpC no deterg, AmpC detergent, HCV inhibitor)
COc1ccccc1N1CCN(C2CCCN(C(=O)CCN3CCCCO3)C2)CC1 (centres undefined)	none
N#Cc1ccc(-c2ccco2)nc1SCC(=O)c1ccc(Cl)cc1	AmpC no deterg 10µM, HCV inhibitor 4.47µM
c1ccc(-c2cnnc(-c3ccccn3)n2)cc1	none (no result: AmpC no deterg, AmpC detergent)
COc1cc2c(cc1OC)C(c1cc(OC)c(OC)cc1[N+](=O)[O-])N(C(C)=O)CC2 (centres undefined)	none
Nc1nc2c(-c3ccc([N+](=O)[O-])cc3)nnn2c2ccccc12	none (no result: AmpC no deterg, FMDV inh, AmpC detergent, HCV inhibitor)
CC(=O)Nc1cccc(-c2cccc3nccn23)c1	none (no result: AmpC no deterg, AmpC detergent, HCV inhibitor)
COc1cccc(CNC(=O)CCCn2nc(C)c3c(C)n(-c4ccc(C)cc4)nc3c2=O)c1OC	HCMV inh inconclusive, FMDV inh inconclusive, AmpC detergent inconclusive, HCV inhibitor 13µM
Cc1onc(-c2ccccc2)c1C(=O)O/N=C(\N)c1ccc([N+](=O)[O-])o1	FMDV inh inconclusive, HCV inhibitor 11µM
Cc1ccc(C(=O)NCc2cccc(C(F)(F)F)c2)cc1S(=O)(=O)N1CCCCC1	HCMV inh -66, FMDV inh inconclusive, HCV inhibitor inconclusive
COc1ccccc1N(CC(=O)NCc1ccccn1)S(C)(=O)=O	HCMV inh -66 (no result: FMDV inh)
